Laboratory results taken from PubChem BioAssay.
Values joined by “and” are separate entries in the source; they are usually repeats but may differ in a detail not shown here. Equal entries are not always repeated. Active and inactive are the calls of the source. Unless noted, the rule behind the calls is not given here.

How the values were obtained:
[1] = target: 6-phosphogluconate dehydrogenase, decarboxylating (Homo sapiens) (UniProt P52209); assay: inhibition of human phosphogluconate dehydrogenase – biochemical, recombinant enzyme, NADPH absorbance, primary screen (AID 1159550;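 active = at least 20% inhibition of 6-phosphogluconate dehydrogenase activity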); settings: recombinant 6PGD, NADPH absorbance 341 nm; at 10 µM; stronger effect = higher value
[2] = compounds altering viability of human ES cells (AID 493140); settings: human embryonic stem cell survival screen; stronger effect = higher value;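 note: cells exposed to compounds for four days before counting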
[3] = EMT-state selective cytotoxicity in co-culture – imaging, PC-3E GFP, TEM4-18 mCherry, primary screen (AID 1345086;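 active = compounds killing one labelled cell type while sparing the other, by normalised counts and ratio limits, not self-fluorescent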;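 for all read-outs here: cells exposed to compound for 72 h before imaging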;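 for red/green cell ratio (normalised): normalised mesenchymal count divided by normalised epithelial count so high means epithelial killing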); settings: PC-3E GFP / TEM4-18 mCherry co-culture, imaging cell counts, at 1 µM; for red/green cell ratio (normalised): actives lie on both sides, counts scaled to control wells, 1 = unselective
[4] = viability loss with induced miR-34 in A549 – imaging, A549 dox-inducible miR-34, nuclei and caspase counts, primary screen (AID 1347080;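 active = compounds whose cell count with miR-34 switched on is under 0.7 times the count with it off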); settings: A549 miR-34 inducible, Hoechst nuclei count, 48 h
[5] = MELAS cybrid and Rieske KO viability enhancers – cell-based, MELAS cybrids, Rieske KO mouse fibroblasts, CellTiter-Glo, primary screen (AID 1508586;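 active = mean z-score across replicates of 1.96 or higher in either the MELAS or the Rieske mutant cell line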;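 note: z relative to plate mean and SD of compound and empty wells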); settings: low glucose
[6] = target: NAD(+) hydrolase SARM1 (Homo sapiens) (UniProt Q6SZW1); assay: blocking NAD cleavage by SARM1 SAM-TIR – cell lysate, NAD-Glo luminescence (AID 1508614;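 active = compound whose remaining NAD level is above about 45 nM, limit read from the data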;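 note: higher remaining NAD means stronger inhibition of SARM1 NADase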); settings: SAM-TIR HEK293T lysate NADase, at 1 µM, stronger effect = higher value
[7] = target: Mitogen-activated protein kinase 7 (Homo sapiens) (UniProt Q13164); assay: Gal4-ERK5 driven luciferase induction – cell-based, HTS, primary screen (AID 1508626;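 active = luciferase signal above three times the same-plate solvent-only control wells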;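 note: luciferase driven by Gal4-ERK5 fusion binding five Gal4 sites before minimal TATA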); settings: HeLa Gal4-ERK5 transactivation, 18 h, at 5 µM, stronger effect = higher value
[8] = galactose survival enhancers in mitochondrial complex I cybrids – cell-based, galactose medium, ATP luminescence, primary screen (AID 1645843;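 active = z-score of at least 1.8 in each of two replicates, scored against plate mean and spread of sample wells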;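 note: positive z means more ATP and so rescue of galactose-driven cybrid death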); settings: complex I mutant cybrid cells, 72 h, stronger effect = higher value
[9] = P. berghei load reduction in hepatocytes – cell-based, HepG2, luciferase luminescence, HepG2 viability, primary screen (AID 624349; in the data active = parasite load remaining mostly below about 12%, no sharp cut-off; inactive = mostly above about 10%;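 note: 100% = mean of DMSO negative control wells on the same plate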); settings: P. berghei liver stage in HepG2, luciferase luminescence, concentration not given here; parasite load remaining: stronger effect = lower value; viability: measured here: HepG2 viability without parasites
[10] = signal quenchers or enhancers, Cy5 substrate/SSB – biochemical, NIH Clinical Collection, E. coli SSB, artefact control for HCV NS3 helicase inhibitor project (AID 743268); settings: Cy5-oligo bound E. coli SSB, fluorescence interference
[11] = system: Hepatitis C virus NS3 helicase; assay: blockers of NS3h binding to DNA – biochemical, fluorescence polarization, NIH Clinical Collection, primary screen (AID 743270); settings: NS3 helicase binding to Cy5-dT15 DNA, stronger effect = higher value, concentration not given here
[12] = target: Single-stranded DNA-binding protein (Escherichia coli (strain K12)) (UniProt P0AGE0); assay: SSB-ssDNA binding inhibitors – biochemical, fluorescence polarization, NIH Clinical Collection, counter-screen for HCV NS3 helicase inhibitor project (AID 743271; in the data active = inhibition above about 28%); settings: E. coli SSB-DNA binding, stronger effect = higher value, concentration not given here
[13] = compounds distorting NS3 helicase fluorescence signal – biochemical, NIH Clinical Collection, artefact control for HCV NS3 helicase inhibitor project (AID 743272); settings: fluorescence interference counterscreen, HCV NS3 helicase assay; stronger effect = lower value;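 note: HCV NS3 helicase with a Cy5 labelled single stranded DNA probe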
F380Y = assay: BK channel mutant inhibitors and activators – cell-based, U2OS BacMam, thallium flux, beta subunits, selectivity assay, profiling panel (AID 1259406;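 active = thallium flux through the channel raised or lowered by more than 3 SD from vehicle-only wells, actives on both sides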;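 note: initial slope of Thallos dye fluorescence rise after thallium is added; log ratio against the mean of 0.3% DMSO vehicle wells on the same plate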); settings: U2OS BacMam BK variants, at 30 µM
F380Y/beta2Delta = assay: as above; settings: U2OS BacMam BK variants, at 30 µM
[14] = target: Calcium-activated potassium channel subunit alpha-1 (Homo sapiens) + Leucine-rich repeat-containing protein 26 (Homo sapiens) (UniProt Q12791+Q2I0M4); assay: as above; settings: U2OS BacMam BK variants, F380Y/Slo1WT/gamma1, at 30 µM
R275C = assay: as above; settings: U2OS BacMam BK variants, at 30 µM
R275C/beta1 = assay: as above; settings: U2OS BacMam BK variants, at 30 µM
R275C/beta2Delta = assay: as above; settings: U2OS BacMam BK variants, at 30 µM
[15] = drug combination growth inhibition, ovarian cancer – cell-based, oncology-focused library, rucaparib conditional, profiling panel (AID 1508598;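 active = normalized viability below 100% at a tested concentration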); settings: patient-derived ovarian cancer cells, CellTiter-Glo viability, 144 h, stronger effect = lower value
[16] = measured here: epithelial PC-3E GFP cell survival
[17] = measured here: mesenchymal TEM4-18 mCherry cell survival
[18] = stronger effect = lower value, cell number ratio, induced over uninduced
[19] = measured here: relative caspase fold change +Dox/-Dox
[20] = measured here: total cells with miR-34 induction, stronger effect = lower value
[21] = measured here: total cells without miR-34 induction
[22] = MELAS cybrid survival, CellTiter-Glo 48 h, stronger effect = higher value
[23] = Rieske KO mouse fibroblast survival, CellTiter-Glo 72 h

6-phosphogluconate dehydrogenase, decarboxylating (Homo sapiens), sequence (P52209 whole entry, looked up): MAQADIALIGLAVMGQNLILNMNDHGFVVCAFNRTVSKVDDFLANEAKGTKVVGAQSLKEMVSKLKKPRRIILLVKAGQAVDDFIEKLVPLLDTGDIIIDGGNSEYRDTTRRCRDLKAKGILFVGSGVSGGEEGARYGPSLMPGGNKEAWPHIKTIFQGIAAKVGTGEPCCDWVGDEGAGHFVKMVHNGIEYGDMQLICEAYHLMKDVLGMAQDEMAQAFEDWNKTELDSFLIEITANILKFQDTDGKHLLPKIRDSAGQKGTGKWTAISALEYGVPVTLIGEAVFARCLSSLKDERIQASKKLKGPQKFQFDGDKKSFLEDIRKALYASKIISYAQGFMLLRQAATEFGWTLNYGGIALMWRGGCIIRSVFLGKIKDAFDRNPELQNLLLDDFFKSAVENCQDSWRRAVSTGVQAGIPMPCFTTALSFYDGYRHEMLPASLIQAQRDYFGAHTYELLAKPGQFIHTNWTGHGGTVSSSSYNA
NAD(+) hydrolase SARM1 (Homo sapiens), sequence (Q6SZW1 whole entry, looked up, the tested form may be a part): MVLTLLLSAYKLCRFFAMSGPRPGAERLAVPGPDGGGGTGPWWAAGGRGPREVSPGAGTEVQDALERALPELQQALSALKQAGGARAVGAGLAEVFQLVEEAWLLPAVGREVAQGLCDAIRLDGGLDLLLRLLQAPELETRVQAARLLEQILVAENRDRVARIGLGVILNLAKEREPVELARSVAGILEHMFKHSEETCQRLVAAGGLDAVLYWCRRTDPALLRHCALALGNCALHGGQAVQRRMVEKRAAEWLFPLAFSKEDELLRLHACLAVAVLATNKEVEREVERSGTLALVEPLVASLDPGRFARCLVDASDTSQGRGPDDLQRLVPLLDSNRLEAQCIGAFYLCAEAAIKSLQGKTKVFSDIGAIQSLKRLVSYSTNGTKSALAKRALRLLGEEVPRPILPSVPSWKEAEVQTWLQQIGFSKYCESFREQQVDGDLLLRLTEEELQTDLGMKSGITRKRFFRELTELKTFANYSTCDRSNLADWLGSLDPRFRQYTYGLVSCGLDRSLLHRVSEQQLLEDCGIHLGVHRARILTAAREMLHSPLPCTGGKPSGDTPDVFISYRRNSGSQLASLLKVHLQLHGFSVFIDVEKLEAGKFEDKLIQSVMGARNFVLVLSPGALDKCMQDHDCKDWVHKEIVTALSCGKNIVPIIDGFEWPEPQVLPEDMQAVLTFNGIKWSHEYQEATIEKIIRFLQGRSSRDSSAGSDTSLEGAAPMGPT
Mitogen-activated protein kinase 7 (Homo sapiens), sequence (Q13164 whole entry, looked up, the tested form may be a part): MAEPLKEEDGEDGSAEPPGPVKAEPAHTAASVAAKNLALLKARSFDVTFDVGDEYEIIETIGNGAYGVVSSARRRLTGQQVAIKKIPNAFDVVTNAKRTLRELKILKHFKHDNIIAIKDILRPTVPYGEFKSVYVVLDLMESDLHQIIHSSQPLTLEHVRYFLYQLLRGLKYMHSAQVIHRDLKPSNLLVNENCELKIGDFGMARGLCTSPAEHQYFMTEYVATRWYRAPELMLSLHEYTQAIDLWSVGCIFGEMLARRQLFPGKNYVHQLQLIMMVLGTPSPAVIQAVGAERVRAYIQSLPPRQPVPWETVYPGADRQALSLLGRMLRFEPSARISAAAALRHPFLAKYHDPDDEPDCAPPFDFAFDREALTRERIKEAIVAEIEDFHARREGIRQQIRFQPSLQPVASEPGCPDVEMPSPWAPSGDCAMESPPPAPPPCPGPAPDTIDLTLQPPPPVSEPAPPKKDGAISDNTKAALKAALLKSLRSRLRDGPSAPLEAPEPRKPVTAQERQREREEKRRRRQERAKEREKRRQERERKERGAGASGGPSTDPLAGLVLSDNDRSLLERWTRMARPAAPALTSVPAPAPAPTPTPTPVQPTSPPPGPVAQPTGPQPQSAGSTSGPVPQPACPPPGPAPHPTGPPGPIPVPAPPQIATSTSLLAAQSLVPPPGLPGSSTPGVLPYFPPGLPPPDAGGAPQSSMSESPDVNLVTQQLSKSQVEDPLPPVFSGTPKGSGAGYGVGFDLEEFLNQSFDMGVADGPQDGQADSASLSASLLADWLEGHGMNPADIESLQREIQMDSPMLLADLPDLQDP
Calcium-activated potassium channel subunit alpha-1 (Homo sapiens) + Leucine-rich repeat-containing protein 26 (Homo sapiens), sequence (Q2I0M4 whole entry, looked up, one chain of several): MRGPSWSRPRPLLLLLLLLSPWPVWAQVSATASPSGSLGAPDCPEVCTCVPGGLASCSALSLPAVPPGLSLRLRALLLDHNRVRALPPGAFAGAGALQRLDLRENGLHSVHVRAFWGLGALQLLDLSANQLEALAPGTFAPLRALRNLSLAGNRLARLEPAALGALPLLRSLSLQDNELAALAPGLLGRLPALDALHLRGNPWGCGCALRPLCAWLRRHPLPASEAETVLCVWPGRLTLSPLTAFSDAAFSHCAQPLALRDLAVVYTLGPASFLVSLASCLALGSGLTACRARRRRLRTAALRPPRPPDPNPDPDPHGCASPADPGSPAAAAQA

## CC(=O)Oc1ccc(/C=C2\N=C(c3ccccc3)OC2=O)cc1
[1]
  inhibition: 0.187% (inactive)

## COc1ccc(-c2c(OC)c3c(OC)c4c(cc3oc2=O)OC(C)(C)C=C4)cc1
[1]
  inhibition: 5.26% (inactive)

## CN(C)C(=N)N=C(N)N
[2]
  survival: 14 (inactive)
[1]
  inhibition: 10.4% (inactive)
[3]
  red/green cell ratio (normalised): 0.72 (inactive)
[3]; [16]
  normalised cell number: 1.31
[3]; [17]
  normalised cell number: 0.95
[4]; [18]
  fold change: 0.831 (inactive) and 0.956 (inactive) and 0.958 (inactive)
[4]; [19]
  fold change: 1.13 and 2.95 and 0.938
[4]; [20]
  cell count: 7440 and 12900 and 10500
[4]; [21]
  cell count: 8950 and 13500 and 10900
[5]; [22]
  z-score: -0.356 (inactive) and 0.193 (inactive)
[5]; [23]
  z-score: 0.0508 and -0.797
[6]
  remaining NAD: 10 nM (inactive)
[7]
  luciferase signal: 508 AU (active)
[8]
  z-score: 0.78 (inactive)

## Nc1ccccn1
[1]
  inhibition: -0.139% (inactive)

## CC(C)(C)CC(C)(C)c1ccc(OCCOCC[N+](C)(C)Cc2ccccc2)cc1
[2]
  survival: 0.167 (inactive)
[1]
  inhibition: -3.07% (inactive)
[4]; [18]
  fold change: 0.798 (inactive) and 0.823 (inactive) and 0.768 (inactive)
[4]; [19]
  fold change: 1.51 and 1.83 and 3.74
[4]; [20]
  cell count: 2760 and 5310 and 8060
[4]; [21]
  cell count: 3460 and 6450 and 10500
[5]; [22]
  z-score: -0.38 (inactive) and -2.14 (inactive)
[5]; [23]
  z-score: -0.151 and 1.32
[6]
  remaining NAD: 13 nM (inactive)
[7]
  luciferase signal: 44 AU (inactive)

## COc1ccc2c(c1)[C@@]1(C)CCC(=O)C[C@@H]1CC2
[1]
  inhibition: 3.57% (inactive)

## COc1cc(O)c2c(=O)cc(-c3ccc(O)cc3)oc2c1
[1]
  inhibition: 6.18% (inactive)

## O=S(=O)(c1cccc2cnccc12)N1CCCNCC1
[2]
  survival: 467 (active)
[9]
  parasite load remaining: 62.2% (inactive) and 44.5% (inactive)
  viability: 103% and 67.7%
[3]
  red/green cell ratio (normalised): 1.1 (inactive)
[3]; [16]
  normalised cell number: 0.86
[3]; [17]
  normalised cell number: 0.95
[5]; [22]
  z-score: -0.155 (inactive) and -0.944 (inactive)
[5]; [23]
  z-score: -1.52 and 0.0333
[6]
  remaining NAD: 10 nM (inactive)
[8]
  z-score: -0.745 (inactive) and -1.1 (inactive)

## COc1ccc(-c2coc3cc(O)c(OC)cc3c2=O)cc1
[1]
  inhibition: 10.5% (inactive)

## CC(C)(OC(=O)c1ccccc1)[C@@H]1Cc2cc3ccc(=O)oc3cc2O1
[1]
  inhibition: 20% (active)

## CCOC(=O)c1c(C)cc(O)c(C)c1O
[1]
  inhibition: -2.48% (inactive)

## CC(C)(C)c1ccc(C(O)CCCN2CCC(C(O)(c3ccccc3)c3ccccc3)CC2)cc1 (stereo not given)
[2]
  survival: 3.75 (inactive)
[3]
  red/green cell ratio (normalised): 0.94 (inactive)
[3]; [16]
  normalised cell number: 1.26
[3]; [17]
  normalised cell number: 1.18
[5]; [22]
  z-score: -0.29 (inactive) and -0.00284 (inactive)
[5]; [23]
  z-score: 1.02 and 1.14
[6]
  remaining NAD: 10 nM (inactive)
[7]
  luciferase signal: 108 AU (inactive)
[8]
  z-score: -1.31 (inactive) and 0.135 (inactive)

## C[N+]1(C)CCC(OC(=O)C(O)(c2ccccc2)C2CCCC2)C1 (stereo not given)
[2]
  survival: 3.83 (inactive)
[10]
  fluorescence ratio: 1.05 (inactive) and 1.06 (inactive)
[11]
  inhibition: 2.77% (inactive) and 0.45% (inactive)
[12]
  inhibition: 1.44% (inactive) and 1.81% (inactive)
[13]
  fluorescence ratio: 1.05 (inactive) and 1 (inactive)
[3]
  red/green cell ratio (normalised): 0.8 (inactive)
[3]; [16]
  normalised cell number: 1.28
[3]; [17]
  normalised cell number: 1.02
[4]; [21]
  cell count: 11400 and 10400 and 13800
[5]; [22]
  z-score: 0.599 (inactive)
[5]; [23]
  z-score: 0.684
[6]
  remaining NAD: 10 nM (inactive)
[8]
  z-score: 0.385 (inactive) and 0.61 (inactive)
F380Y
  log fold change Tl+ flux: -0.0314 (inactive) and -0.0508 (inactive)
F380Y/beta2Delta
  log fold change Tl+ flux: 0.0168 (inactive) and -0.0515 (inactive)
[14]
  log fold change Tl+ flux: -0.0241 (inactive) and -0.0355 (inactive)
R275C
  log fold change Tl+ flux: -0.0259 (inactive) and -0.0857 (inactive)
R275C/beta1
  log fold change Tl+ flux: 0.0143 (inactive) and 0.0309 (inactive)
R275C/beta2Delta
  log fold change Tl+ flux: 0.0449 (inactive) and -0.0318 (inactive)

## CC(C)n1c(/C=C/[C@@H](O)C[C@@H](O)CC(=O)O)c(-c2ccc(F)cc2)c2ccccc21
[2]
  survival: 2.5 (inactive)
[9]
  parasite load remaining: 164% (inactive) and 130% (inactive)
  viability: 82.3% and 114%
[10]
  fluorescence ratio: 1.05 (inactive)
[11]
  inhibition: -2.27% (inactive)
[12]
  inhibition: 2.57% (inactive)
[13]
  fluorescence ratio: 1.03 (inactive)
[3]
  red/green cell ratio (normalised): 0.7 (inactive)
[3]; [16]
  normalised cell number: 0.75
[3]; [17]
  normalised cell number: 0.53
[4]; [18]
  fold change: 1.1 (inactive) and 1.08 (inactive)
[4]; [19]
  fold change: 0.844 and 2.14
[4]; [20]
  cell count: 1760 and 2100
[4]; [21]
  cell count: 1610 and 1940
[5]; [22]
  z-score: -1.26 (inactive)
[5]; [23]
  z-score: -0.983
[15]; at 0.000305 µM, OCI-C5x cells, with rucaparib 10 µM, 100% = cells with rucaparib alone
  viability: 102% (inactive)
[15]; at 0.000305 µM, OCI-C5x cells, without rucaparib
  viability: 102% (inactive)
[15]; at 0.000305 µM, OCI-P5x cells, with rucaparib 20 µM, 100% = cells with rucaparib alone
  viability: 86.5% (active)
[15]; at 0.000305 µM, OCI-P5x cells, without rucaparib
  viability: 89.2% (active)
[15]; at 0.00122 µM, OCI-C5x cells, with rucaparib 10 µM, 100% = cells with rucaparib alone
  viability: 102% (inactive)
[15]; at 0.00122 µM, OCI-C5x cells, without rucaparib
  viability: 109% (inactive)
[15]; at 0.00122 µM, OCI-P5x cells, with rucaparib 20 µM, 100% = cells with rucaparib alone
  viability: 89.7% (active)
[15]; at 0.00122 µM, OCI-P5x cells, without rucaparib
  viability: 88.8% (active)
[15]; at 0.00488 µM, OCI-C5x cells, with rucaparib 10 µM, 100% = cells with rucaparib alone
  viability: 92% (active)
[15]; at 0.00488 µM, OCI-C5x cells, without rucaparib
  viability: 96.6% (active)
[15]; at 0.00488 µM, OCI-P5x cells, with rucaparib 20 µM, 100% = cells with rucaparib alone
  viability: 82.4% (active)
[15]; at 0.00488 µM, OCI-P5x cells, without rucaparib
  viability: 87.2% (active)
[15]; at 0.0195 µM, OCI-C5x cells, with rucaparib 10 µM, 100% = cells with rucaparib alone
  viability: 73.9% (active)
[15]; at 0.0195 µM, OCI-C5x cells, without rucaparib
  viability: 71.3% (active)
